In PubChem BioAssay AID1332 (Southern Research Institute, 2008):
Values after ≈ are worked out from the molar mass of the structure shown. In all, about 1,100 compounds went through this assay and about 170 (15%) were called active. How the calls were made is not given here. Only a sample is shown.

Test: Mycobacterium tuberculosis H37Rv growth inhibition, confirmatory dose response, cytotoxicity (AID 1332);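 on CC50: Vero cells exposed to compounds for 72 hours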;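 on IC50: bacteria incubated 7 days before adding Alamar blue readout reagent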
Settings: M. tuberculosis H37Rv growth inhibition; CC50: measured here: Vero cell cytotoxicity; IC50: measured here: IC50 H37Rv replicates

Compound | IC50 [µg/mL] | outcome | CC50 [µg/mL]
CN(C)[C@@H]1C(=O)C(C(=O)NCN2CCCC2)=C(O)[C@@]2(O)C(=O)C3=C(O)c4c(O)cccc4[C@@](C)(O)C3CC12 (some centres undefined) | > 20 | inactive | –
CCCNC(C)C(=O)Nc1c(C)csc1C(=O)OC (centres undefined) | > 20 | inactive | –
C[N+](C)(CCOc1ccccc1)Cc1ccccc1 | > 20 | inactive | –
C[C@]12CC[C@@H]3c4ccc(O)cc4CC[C@H]3[C@@H]1C[C@@H](O)[C@@H]2O | > 20 | inactive | –
O=C1N=C(O)CN1/N=C/c1ccc(-c2ccc([N+](=O)[O-])cc2)o1 | > 20 | inactive | –
C[C@]12C=CC(=O)C=C1CC[C@@H]1[C@@H]2[C@@H](O)C[C@@]2(C)[C@H]1CC[C@]2(O)C(=O)CO | > 20 | inactive | –
CCOC(=O)Nc1ccc2c(c1)N(C(=O)CCN1CCOCC1)c1ccccc1S2 | > 20 | inactive | –
CCOc1ccc(Cc2nccc3cc(OCC)c(OCC)cc23)cc1OCC | > 20 | inactive | > 6
COc1cc(N)c(Cl)cc1C(=O)NC1CCN(Cc2ccccc2)CC1 | > 20 | inactive | –
Cn1cc[nH]c1=S | > 20 | inactive | –
COC1=CC(=O)C[C@@H](C)[C@]12Oc1c(Cl)c(OC)cc(OC)c1C2=O | > 20 | inactive | > 6
C[C@H]1O[C@@H](OC2CC[C@]3(C=O)[C@H]4CC[C@]5(C)[C@@H](C6=CC(=O)OC6)CC[C@]5(O)[C@@H]4CC[C@]3(O)C2)C[C@H](O)[C@@H]1O (some centres undefined) | > 20 | inactive | 2.54 (≈ 4.75 µM)
Cc1[nH]ccc2c1[nH]c1cc(=O)ccc12 | > 20 | inactive | > 6
COc1ncnc(NS(=O)(=O)c2ccc(N)cc2)c1OC | > 20 | inactive | –
NCC1CCC(C(=O)O)CC1 (centres undefined) | > 20 | inactive | –
CC[C@H]1OC(=O)[C@H](C)[C@@H](O[C@H]2C[C@@](C)(OC)[C@@H](O)[C@H](C)O2)[C@H](C)[C@@H](O[C@@H]2O[C@H](C)C[C@H](N(C)C)[C@H]2O)[C@](C)(O)C[C@@H](C)[C@@H]2N[C@@H](COCCOC)O[C@H]([C@H]2C)[C@]1(C)O | 1.33 (≈ 1.59 µM) | active | –
COc1ccc2cc1Oc1ccc(cc1)C[C@H]1c3cc(c(OC)cc3CCN1C)Oc1c(OC)c(OC)cc3c1[C@H](C2)N(C)CC3 | > 20 | inactive | > 6
COc1c2c(nc3ccccc13)OC(C(C)(O)CO)C2 (centres undefined) | > 20 | inactive | –
CCN(CC)CCOC(=O)C(c1ccccc1)c1ccccc1 | > 20 | inactive | –
CN1CCC(=C2c3ccccc3C=Cc3ccccc32)CC1 | > 18.3 | active | > 6
CN1CCC(=C2c3ccccc3CCc3sccc32)CC1 | > 20 | inactive | > 6
Cc1cc2cc3c(C)cc(=O)oc3c(C)c2o1 | > 20 | inactive | –
CCOC(=O)[C@H](CCc1ccccc1)N[C@@H](C)C(=O)N1C(C(=O)O)C[C@@H]2CCC[C@@H]21 (some centres undefined) | > 20 | inactive | –
CC1(C)OC(=O)NC1=O | > 20 | inactive | –
O=C(O)C1(O)C[C@H](O)C(O)[C@@H](O)C1 (some centres undefined) | > 20 | inactive | –
O=C(O)c1cccnc1 | > 20 | inactive | –
COc1ccc([C@@H]2CC(=O)c3c(O)cc(O)cc3O2)cc1O | > 20 | inactive | –

Compound | IC50 [µg/mL] | outcome | CC50 [µg/mL]
O=c1cc(-c2ccc(O)cc2)oc2c(C3O[C@H](CO)[C@@H](O)[C@H](O)[C@H]3O)c(O)cc(O)c12 (some centres undefined) | > 20 | inactive | –
O=C(O)C1CCCNC1 (centres undefined) | > 20 | inactive | –
CC[C@H]1OC(=O)[C@H](C)[C@@H](O[C@H]2C[C@@](C)(OC)[C@@H](O)[C@H](C)O2)[C@H](C)[C@@H](O[C@@H]2O[C@H](C)C[C@H](N(C)C)[C@H]2O)[C@](C)(O)C[C@@H](C)C(=O)[C@H](C)[C@@H](O)[C@]1(C)O | 1.7 (≈ 2.32 µM) | active | –
Fc1ccc([C@@H]2CCNC[C@H]2COc2ccc3c(c2)OCO3)cc1 | 13.1 (≈ 39.7 µM) | active | 4.88 (≈ 14.8 µM)
CCC(=O)OCC(=O)C1(OC(=O)CC)[C@H](C)C[C@H]2[C@H]3[C@H]([C@@H](O)C[C@@]21C)[C@@]1(C)C=CC(=O)C=C1C[C@H]3Cl (some centres undefined) | > 20 | inactive | –
CCCOc1cc(N)ccc1C(=O)OCCN(CC)CC | > 20 | inactive | –
NC[C@@H]1O[C@H](O[C@H]2[C@@H](O)[C@H](O[C@@H]3[C@@H](O)[C@H](N)C[C@H](N)[C@H]3OC3O[C@H](CO)[C@@H](O)[C@H](O)[C@H]3N)O[C@@H]2CO)[C@H](N)[C@@H](O)[C@@H]1O (some centres undefined) | 19.8 (≈ 32.1 µM) | active | –
Cn1nnnc1SCC1=C(C(=O)O)N2C(=O)[C@@H](NC(=O)[C@H](O)c3ccccc3)[C@H]2SC1 | > 20 | inactive | –
CC(=O)N[C@@H](CC(=O)O)C(=O)O | > 20 | inactive | –
CN1CCC(=C2c3ccccc3Sc3ccccc32)CC1 | 18 (≈ 61.5 µM) | active | –
NC[C@@H]1O[C@H](O[C@H]2[C@@H](O)[C@H](O[C@@H]3[C@@H](O)[C@H](N)C[C@H](N)[C@H]3O[C@H]3O[C@H](CN)[C@@H](O)[C@H](O)[C@H]3N)O[C@@H]2CO)[C@H](N)[C@@H](O)[C@@H]1O | > 20 | inactive | –
CN(C)CCOC(c1ccc(Cl)cc1)c1ccccn1 (centres undefined) | > 20 | inactive | –
CC1(C)S[C@@H]2[C@H](NC(=O)[C@H](N)c3ccccc3)C(=O)N2[C@H]1C(=O)OC1OC(=O)c2ccccc21 (some centres undefined) | > 20 | inactive | –
CCOC(=O)[C@H](CCc1ccccc1)N[C@@H](C)C(=O)N1CCC[C@H]1C(=O)O | > 20 | inactive | –
CCCCC1(COC(=O)CCC(=O)O)C(=O)N(c2ccccc2)N(c2ccccc2)C1=O | > 20 | inactive | –
COC(=O)[C@H]1[C@H]2C[C@@H]3c4[nH]c5cc(OC)ccc5c4CCN3C[C@H]2C[C@@H](OC(=O)c2cc(OC)c(OC)c(OC)c2)[C@@H]1OC | 2.32 (≈ 3.81 µM) | active | –
C[C@H](O)C(=O)Nc1c(I)c(C(=O)NC(CO)CO)c(I)c(C(=O)NC(CO)CO)c1I | > 20 | inactive | –
Clc1ccc(Cn2c(CN3CCCC3)nc3ccccc32)cc1 | 3.58 (≈ 11 µM) | active | –
CNCC(O)C(O)C(O)C(O)CO (centres undefined) | > 20 | inactive | –
Cn1cnc([N+](=O)[O-])c1Sc1ncnc2nc[nH]c12 | 13.1 (≈ 47.2 µM) | active | > 6
CCN1C[C@]2(COC)CC[C@H](OC)[C@@]34C1[C@]1(OCO[C@@]15C[C@H](OC)[C@H]1C[C@@H]3[C@@H]5[C@H]1OC)[C@@H](O)[C@H]24 | > 20 | inactive | –
CCC(c1ccc(O)cc1)C(CC)c1ccc(O)cc1 (centres undefined) | > 20 | inactive | –
CC(=O)Oc1ccccc1C(=O)Oc1ccccc1C(=O)O | > 20 | inactive | –
O=C1C(=O)c2ccccc2C(O)=C1C1CCC(c2ccc(Cl)cc2)CC1 (centres undefined) | 10.1 (≈ 27.6 µM) | active | > 6
NC(N)=NC(N)=NCCc1ccccc1 | > 20 | inactive | –
C[n+]1cccc(C(=O)[O-])c1 | > 20 | inactive | –
CC[C@H]1CN2CCc3cc(OC)c(OC)cc3[C@@H]2C[C@@H]1C[C@H]1NCCc2cc(O)c(OC)cc21 | > 20 | inactive | < 0.023

Compound | IC50 [µg/mL] | outcome | CC50 [µg/mL]
NC(=O)N/N=C/c1ccc([N+](=O)[O-])o1 | 11.5 (≈ 58 µM) | active | > 6
CCOC(=O)Oc1c(OC)cc(C(=O)O[C@@H]2C[C@@H]3CN4CCc5c([nH]c6cc(OC)ccc56)[C@H]4C[C@@H]3[C@H](C(=O)OC)[C@H]2OC)cc1OC | 7.94 (≈ 11.9 µM) | active | –
CC(C)n1c(/C=C/[C@H](O)C[C@H](O)CC(=O)O)c(-c2ccc(F)cc2)c2ccccc21 | > 20 | inactive | 0.354 (≈ 0.86 µM)
C=C(C)[C@@H]1C2C(=O)O[C@H]1[C@H]1OC(=O)[C@@]34OC3C[C@]2(O)[C@@]14C (some centres undefined) | > 20 | inactive | –
CCC1NC(=O)c2cc(S(N)(=O)=O)c(Cl)cc2N1 (centres undefined) | > 20 | inactive | –
CC(=O)Nc1cc2ccccc2oc1=O | > 20 | inactive | –
CCN(CC)CCNC(=O)c1cc(Cl)c(N)cc1OC | > 20 | inactive | –
NC(N)=NCC1COC2(CCCCC2)O1 (centres undefined) | > 20 | inactive | –
COC(=O)[C@H]1[C@H]2C[C@@H]3c4[nH]c5cc(OC)ccc5c4CCN3C[C@H]2C[C@@H](OC(=O)/C=C/c2cc(OC)c(OC)c(OC)c2)[C@@H]1OC | 4.23 (≈ 6.67 µM) | active | > 6
O=C1C(CCS(=O)c2ccccc2)C(=O)N(c2ccccc2)N1c1ccccc1 (centres undefined) | > 20 | inactive | –
Cc1onc(-c2c(F)cccc2Cl)c1C(=O)N[C@@H]1C(=O)N2C(C(=O)O)C(C)(C)S[C@H]12 (some centres undefined) | > 20 | inactive | –
COC(=O)[C@H]1[C@H]2C[C@H]3c4[nH]c5ccccc5c4CCN3C[C@H]2CC[C@@H]1O | > 20 | inactive | –
CCCCc1cc2ccccc2c(OCCN(C)C)n1 | 13.5 (≈ 49.5 µM) | active | –
Nc1ccc(S(N)(=O)=O)cc1 | > 20 | inactive | –
C[C@@H]1CC[C@@]2(NC1)O[C@H]1C[C@H]3[C@@H]4CC=C5C[C@@H](O)CC[C@]5(C)[C@H]4CC[C@]3(C)[C@H]1[C@@H]2C | > 20 | inactive | –
CNCC(O)c1ccc(OC(=O)C(C)(C)C)c(OC(=O)C(C)(C)C)c1 (centres undefined) | > 20 | inactive | –
COc1cnc(NS(=O)(=O)c2ccc(N)cc2)nc1 | > 20 | inactive | –
O=C(OCC(O)CO)c1ccccc1Nc1ccnc2cc(Cl)ccc12 (centres undefined) | > 20 | inactive | –
CC(C)(C)NC[C@H](O)COc1cccc2c1CCCC2=O | > 20 | inactive | –
CCC(=O)OC1(C(=O)CCl)[C@@H](C)C[C@H]2[C@@H]3CCC4=CC(=O)C=C[C@]4(C)[C@@]3(F)[C@@H](O)C[C@@]21C (some centres undefined) | > 20 | inactive | –
Clc1ccc(C(OCCN2CCCCC2)c2ccccc2)cc1 (centres undefined) | > 20 | inactive | > 6
C/C=C(\C)C(=O)O[C@H]1[C@H](OC(C)=O)[C@@]2(CO)C(CC1(C)C)C1=CC[C@@H]3[C@@]4(C)CC[C@H](O[C@@H]5O[C@H](C(=O)O)[C@@H](O[C@@H]6O[C@H](CO)[C@@H](O)[C@H](O)[C@H]6O)[C@H](O)[C@H]5O[C@@H]5O[C@H](CO)[C@@H](O)[C@H](O)[C@H]5O)[C@](C)(CO)C4CC[C@@]3(C)[C@]1(C)C[C@H]2O (some centres undefined) | > 20 | inactive | –
CN(C)CCCOc1nn(Cc2ccccc2)c2ccccc12 | > 20 | inactive | –
CCC(=O)O[C@@H]1CC(=O)O[C@H](C)C/C=C/C=C/[C@@H](O)[C@H](C)C[C@H](CC=O)[C@H](O[C@@H]2O[C@H](C)[C@@H](O[C@H]3C[C@@](C)(O)[C@@H](OC(=O)CC)[C@H](C)O3)[C@H](N(C)C)[C@H]2O)[C@H]1OC | > 20 | inactive | –
COc1ccc2c(c1)N(C[C@H](C)CN(C)C)c1ccccc1S2 | > 20 | inactive | > 6
